The structures appear in SMILES notation. Values joined by “and” are separate entries in the source; they are usually repeats but may differ in a detail not shown here. Identical values can stand only once. In all, about 370,000 compounds went through this assay and about 4,800 (1.3%) were called active.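 Rule for the calls: active = inhibition above about 21% made by adding two undisclosed values (limit read from the data); inactive = the rest.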 The full list was thinned out, with actives kept by preference. Some structures have more than one record in an assay (separate samples or runs), and their calls can disagree.

The source of these data is PubChem BioAssay AID652257 (The Scripps Research Institute Molecular Screening Center, 2013).

Chain of Protein arginine N-methyltransferase 1 (Homo sapiens) (Q99873 whole entry, looked up): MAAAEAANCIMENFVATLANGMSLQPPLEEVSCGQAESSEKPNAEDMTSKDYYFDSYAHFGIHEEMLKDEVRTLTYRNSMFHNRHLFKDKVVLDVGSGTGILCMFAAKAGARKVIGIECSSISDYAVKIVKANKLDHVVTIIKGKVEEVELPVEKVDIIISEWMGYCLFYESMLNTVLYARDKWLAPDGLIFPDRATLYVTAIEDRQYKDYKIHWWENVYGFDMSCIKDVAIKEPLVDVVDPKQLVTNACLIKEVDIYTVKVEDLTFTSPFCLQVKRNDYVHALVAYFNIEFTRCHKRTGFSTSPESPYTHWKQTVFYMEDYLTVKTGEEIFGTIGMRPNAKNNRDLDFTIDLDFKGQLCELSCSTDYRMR

The test concerns the target Protein arginine N-methyltransferase 1 (Homo sapiens) (UniProt Q99873). The test is described as follows: PRMT1 methyltransferase inhibitors, primary screen, biochemical, fluorescence polarization (AID 652257). Particulars: recombinant PRMT1, activity-based probe fluorescence polarization; at 2.79 µM; stronger effect = higher value. (In general: Polarisation of emitted light reports the rotation of a fluorescent probe.)
Consider `COc1ccc(Cn2cc(COC(=O)N(C)Cc3ccccc3)nn2)cc1`, for which the inhibition was -6.72% (inactive).

Consider `CCCN(CCC)S(=O)(=O)c1cc2c(cc1Br)CCN2C(=O)CC`, for which the inhibition was -3.61% (inactive).

Regarding `Cc1cccc(NC(=O)CSc2nnc(NC(=O)CN3CCOCC3)s2)c1`, the inhibition was 0.98% (inactive).

For `C#CCN([C@@H](C)C(=O)OCC)S(=O)(=O)c1ccc(Br)cc1F`, the inhibition was -2.15% (inactive).

For the compound `COc1ccc(/C=C2/S/C(=N/N=C3\CC4CCC3(C)C4(C)C)NC2=O)cc1` (centres undefined), the inhibition is -3.61% (inactive).

With `COc1ccccc1-c1nnc(NC(=O)c2ccc3ncsc3c2)o1`, the inhibition is 9.47% (inactive).

On to `Nc1nc(NC(=O)/C=C/c2ccc(F)cc2)nn1-c1ccccc1`, for which the inhibition is -3.14% (inactive).

As to `O=C1/C(=C/c2cccs2)SC(=S)N1C1CCS(=O)(=O)C1` (centres undefined), the inhibition is 0.87% (inactive).

As to `COC(=O)c1ccc(/C=N/N2C(C)CCCC2C)cc1` (centres undefined), the inhibition is -0.34% (inactive).

As to `CSc1c(SCc2ccccc2)cnn(Cc2ccccc2)c1=O`, the inhibition was 42.6% (active).

In the case of `COc1ccc(C2CC(=O)n3c(nc4ccccc43)S2)cc1OC` (centres undefined), the inhibition is 0.28% (inactive).

On to `CC(=O)N1CCc2cc(Br)cc(S(=O)(=O)CCC(=O)Nc3c(C)n(C)n(-c4ccccc4)c3=O)c21`, for which the inhibition is 4.6% (inactive).

As to `CCC(=O)N1c2ccc(S(=O)(=O)NCc3ccco3)cc2CC1C` (centres undefined), the inhibition was 4.05% (inactive).

As for `CN(C)c1ccc(NC(=O)NC2CCCCN(Cc3ccc(Cl)cc3)C2=O)cc1` (centres undefined), the inhibition was 4.83% (inactive).

With `O=C(c1c[nH]c2ccccc12)N1CCC(Oc2cccnc2)CC1`, the inhibition is -5.2% (inactive).

Take `CCOC(=O)c1ccccc1NC(=O)CSc1nc2c(sc(=S)n2CC)c(=O)[nH]1`: the inhibition is 19% (inactive).

As to `CCOC(=O)c1ccn(S(=O)(=O)c2ccc(C)cc2)c1-c1ccccc1`, the inhibition was -3.46% (inactive).

As for `O=C(COC(=O)Cc1ccc(F)cc1)Nc1cc(S(=O)(=O)N2CCOCC2)ccc1N1CCCC1`, the inhibition was -0.54% (inactive).

Turning to `COC(=O)c1c(-c2ccc(OC)cc2)c2c(c3c4ccccc4n(S(=O)(=O)c4ccc(C)cc4)c13)C(=O)N(C)C2`, the inhibition is 3.01% (inactive).

For `COc1ccc(OCC(=O)Nc2nnc(-c3ccco3)s2)cc1`, the inhibition is 22.1% (active).

Regarding `CN(C)[C@H]1CCN(c2cccc3c2S(=O)(=O)N2CC[C@H](C2)O3)C1`, the inhibition is 0.28% (inactive).

Turning to `COc1ccccc1NC(=O)/C=C/C(N)=O`, the inhibition was 62.4% (active).

With `COC(=O)[C@]1(Cc2ccccc2)NC=C(C(=O)c2ccccc2)[C@@H]1c1cccc(OC)c1`, the inhibition is 2.58% (inactive).

For the compound `N#Cc1ccccc1S(=O)(=O)N1CCN(C(=O)c2cc(-c3ccccc3)nn2-c2ccccc2)CC1`, the inhibition is -1.25% (inactive).

With `C=CCN1C(=O)c2ccc(C(=O)N3CCC(C(=O)OCC)CC3)cc2C1=O`, the inhibition was -1.32% (inactive).

Turning to `Cc1sc2nc(CSCC(=O)NC3CCCCC3)[nH]c(=O)c2c1C`, the inhibition was 22.1% (active).

Turning to `CCCC(O)(c1ccccc1)C(c1ccccc1)c1ccccn1` (centres undefined), the inhibition is 3.01% (inactive).

`CCC(=O)N(Cc1cc2ccccc2[nH]c1=O)c1ccc(OC)cc1`: the inhibition is 1.11% (inactive).

For `O=C(c1cccnc1)N(c1cc2sc(=O)oc2c2ccccc12)S(=O)(=O)c1ccccc1`, the inhibition is 78.8% (active).

With `CCN(CC)CCNS(=O)(=O)c1ccc(/C=C/C(=O)O)cc1`, the inhibition was 4.48% (inactive).

Regarding `COC(=O)c1ccc(CNC(=O)Cn2cc(C)c(=O)[nH]c2=O)cc1`, the inhibition was 3.88% (inactive).

For `Cc1cc(C(=O)OCC(=O)N2C(C)CCCC2C)c2ccccc2n1` (centres undefined), the inhibition was 7.6% (inactive).

Regarding `COC(=O)C[C@@H]1CC[C@H]2[C@@H](COc3ccc(NS(=O)(=O)CC(F)(F)F)cc3C(=O)N2C)O1`, the inhibition was 4.04% (inactive).

Regarding `CC(C)c1ccc(C2C(C#N)=C(N)Oc3c2oc(CO)cc3=O)cc1` (centres undefined), the inhibition is 2.64% (inactive).

`Cc1ccccc1-n1c(SCC(=O)Nc2cccc3ccccc23)nc(O)cc1=O`: the inhibition was 27.6% (active).

Regarding `CC(=O)C1(C(=O)Nc2nccs2)CC(c2ccccc2C(F)(F)F)=NO1` (centres undefined), the inhibition is 5.04% (inactive).

In the case of `COc1ccc(CCNC2=CC(=O)CC(C)(C)C2)cc1`, the inhibition is -4.15% (inactive).

Regarding `Cc1cccc(C)c1NC(=O)C(c1cccc(F)c1)N1CCN(C)CC1` (centres undefined), the inhibition is -4.4% (inactive).

On to `O=C(NC(=S)Nc1cccc(-c2ccc(CO)o2)c1)c1cccs1`, for which the inhibition is 21.4% (active).

As for `O=C1CC(c2ccc3c(c2)OCO3)N=C2N(CC3CC3)C/C(=C/c3ccccc3)N12` (centres undefined), the inhibition is -0.31% (inactive).

Regarding `COc1ccc(-n2c(COc3ccc(C)cc3)nnc2SCC(=O)Nc2ccc(Oc3ccccc3)cc2)cc1`, the inhibition was -3.87% (inactive).

With `S=c1[nH]nc(CSCc2ccc(Cl)cc2Cl)n1-c1ccccc1`, the inhibition was 21.5% (active).

Turning to `CN(CCOc1ccccc1)C(=O)c1cc(-c2ccco2)nc2ccccc12`, the inhibition is 29.2% (active).

For the compound `CC[C@]1(O)C[C@@H]2CN(CCc3c([nH]c4ccccc34)[C@@](C(=O)OC)(c3cc4c(cc3OC)N(C)[C@H]3[C@@](O)(C(=O)OC)[C@H](OC(C)=O)[C@]5(CC)C=CCN6CC[C@]43[C@@H]65)C2)C1`, the inhibition was 4.62% (inactive).

Regarding `COc1ccc(CN2C(=O)C(CC(=O)NCCCCc3ccccc3)CC(C(=O)N3CCOCC3)=C2C)cc1` (centres undefined), the inhibition was -9.04% (inactive).

On to `CC1Sc2ccc(C(=O)NCc3ccccc3Cl)cc2NC1=O` (centres undefined), for which the inhibition is 1.76% (inactive).

`CC(=O)N(O)CCCCCNC(=O)CCC(=O)N(O)CCCCCNC(=O)CCC(=O)N(O)CCCCCNC(=O)CCC(=O)O`: the inhibition is -4.14% (inactive).

On to `O=C(CN1C(=O)S/C(=C\c2ccccc2F)C1=O)NCCCn1ccnc1`, for which the inhibition was 29.4% (active).

For `Cc1ccc(OS(=O)(=O)c2ccc(-c3csc(C)n3)s2)c(C)c1`, the inhibition is 27.8% (active).

As for `Cc1noc(C)c1C(=O)OC(C)C(=O)Nc1ccc2c(c1)OCO2` (centres undefined), the inhibition was -4.06% (inactive).

With `COC(=O)[C@H](C(C)C)N1CCc2nnn(Cc3ccc(C)cc3)c2-c2ccccc2S1(=O)=O`, the inhibition is 0.49% (inactive).

Regarding `Cc1c(C(C)c2ccccc2O)[nH]c2ccccc12` (centres undefined), the inhibition is 2.86% (inactive).

Turning to `Cc1cc(Cl)ccc1C(=O)C1CCCN(C(=O)c2nonc2C)C1` (centres undefined), the inhibition is -0.28% (inactive).

`Cc1sc2nc(SCC(=O)c3ccc(O)c(O)c3)n(Cc3ccco3)c(=O)c2c1C`: the inhibition was 25.1% (active).

`CCn1c(SCC(C)=O)nc2sc3c(c2c1=O)CCCC3`: the inhibition was -4.09% (inactive).

Take `O=S1(=O)c2ccc(Br)cc2OC[C@@H](Cc2ccccc2)N1Cc1cn(Cc2ccco2)nn1`: the inhibition was -6.43% (inactive).

Consider `CCCn1c(C(Cc2ccccc2)NC(=O)COC)nc2ccccc21` (centres undefined), for which the inhibition is 21.6% (active).

In the case of `CN1CC(=O)N=C1N`, the inhibition is -1.28% (inactive) and 0.16% (inactive).

For the compound `CNC(=O)NC(=O)CSc1nnc(-c2ccc(F)cc2)n1CC1CCCO1` (centres undefined), the inhibition was 2.71% (inactive).

For `Cc1nn(C)cc1N1C(=O)c2cccc3c(N)ccc(c23)C1=O`, the inhibition is 165% (active).

For the compound `COc1cc(NC(=S)NNC(=O)CC(C)C)c(OC)cc1Cl`, the inhibition is 5.88% (inactive).

For the compound `O=C(CCC(=O)N1CCN(S(=O)(=O)c2ccccc2)CC1)NC1CCCc2ccccc21` (centres undefined), the inhibition is 2.87% (inactive).

With `CO/N=C(\C(=O)N[C@@H]1C(=O)N2C(C(=O)O)=C(COC(C)=O)CS[C@H]12)c1csc(N)n1` (stereo in doubt), the inhibition is 16% (inactive) and 23.3% (active) and 25.5% (active).

For `CCCC[C@H]1C2CC(OC(=O)NCc3ccccc3)C(C2)[C@H]2CCCCN21` (some centres undefined), the inhibition was 1.74% (inactive).

Regarding `CCCCOC(=O)CNc1nnc(SCC(=O)OCC)[nH]c1=O`, the inhibition is 74.3% (active).

Turning to `COc1ccc(N2C(=O)CC(N3CCC(C(N)=O)CC3)C2=O)cc1` (centres undefined), the inhibition was 62.3% (active).

Regarding `COc1ccc(CCNC(=O)CSc2nc3c([nH]2)c(=O)n(C)c(=O)n3C)cc1`, the inhibition was 1.93% (inactive).

Consider `COc1cccc(CNC(=O)CNS(=O)(=O)c2ccc3nc(C)sc3c2)c1OC`, for which the inhibition is -2.5% (inactive).

With `O=C(NCc1ccco1)C1CCCN(S(=O)(=O)c2ccc(Cl)s2)C1` (centres undefined), the inhibition is -5.05% (inactive).

For `Brc1ccc(/C=N/N2CCN(C3c4ccccc4-c4ccccc43)CC2)s1`, the inhibition was -0.5% (inactive).

For the compound `NS(=O)(=O)c1cc(C(=O)OCC(=O)NNC(=O)c2ccccc2)ccc1Cl`, the inhibition is -1.9% (inactive).

For `COC(=O)[C@]12C[C@H](CC(=O)N3CCOCC3)C(=O)N(Cc3ccc(Cl)cc3Cl)C1=C[C@H](COCc1ccccc1)O[C@@H]2C`, the inhibition is 2.19% (inactive).

Turning to `CCOC(=O)c1ccn(-c2nc(-c3ccco3)cc(C(F)(F)F)n2)n1`, the inhibition is 3.19% (inactive).

`COc1ccc(-n2c(SCC(=O)Nc3ccc(C)c(Cl)c3)nc3ccccc3c2=O)cc1`: the inhibition is 0.06% (inactive).

For the compound `CC1=CC(C)(C)NC(=S)N1c1ccccc1`, the inhibition is 3.18% (inactive).

Take `Cc1nc2sc(C(c3ccco3)N3CCC4(CC3)OCCO4)c(O)n2n1` (centres undefined): the inhibition is 8.34% (inactive).

As to `Cc1ccc(C)c(NC(=O)CCS(=O)(=O)c2ccccc2)c1`, the inhibition is 10% (inactive).

For `O=C(CSc1cccc[n+]1[O-])NCCCc1ccccc1`, the inhibition was -1.06% (inactive).

On to `CCOC(=O)[C@]12CCCC=C1N(CCCOC)C(=O)[C@@H]2CC(=O)N1CCOCC1`, for which the inhibition was -11.2% (inactive).

On to `O=C(Cn1nc([N+](=O)[O-])nc1Br)NC1CCCCC1`, for which the inhibition is -3.64% (inactive).

With `O=C1Nc2ccccc2C1=NN=Cc1ccco1`, the inhibition is -4.47% (inactive).

For the compound `O=C(CSc1nncs1)NC1CCCc2ccccc21` (centres undefined), the inhibition was 2.99% (inactive).

Turning to `COC(=O)c1c(C)oc2ccc(N(C(=O)Oc3ccccc3)S(=O)(=O)c3ccccc3)cc12`, the inhibition was 1.53% (inactive).

On to `O=C1c2ccccc2C(=O)N1CCC(c1ccccc1)c1ccco1` (centres undefined), for which the inhibition was 8.33% (inactive).

On to `O=S(=O)(NCC1OCCc2ccccc21)c1ccccc1` (centres undefined), for which the inhibition is 1.74% (inactive).

Regarding `CNc1nc(=O)n(C2CCCO2)cc1C` (centres undefined), the inhibition was 4.11% (inactive).

Consider `COC1=CC(=O)OC(c2ccc(OC)cc2)C1` (centres undefined), for which the inhibition was -1.99% (inactive).

Regarding `C=C(C)CNC(=S)/N=c1\scc(C)n1CC`, the inhibition was 2.72% (inactive).

As for `O=C(NCC(=O)N1CCN(c2ncc(C(F)(F)F)cc2Cl)CC1)c1ccc(Br)o1`, the inhibition is -1.7% (inactive).

One may read the inhibition as the relative decrease from the control value, in per cent.
